From the supplement of paper PMC4466140

Biological target: ScBbc1
Assay: SPOT peptide array binding signal intensity (averaged, normalized) (arbitrary units (background-subtracted, floor 0; scale differs between SH3 domains)); higher = stronger binding of the SH3 domain to the peptide
Procedure, shortened: (§1)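 Detection of bound protein relied on anti-GST antibody, an HRP anti-mouse secondary and luminol, with imaging and quantification in Genespotter. The bound protein was GST-fused SH3 domains from four yeast species, incubated at 10 μg/ml overnight at 4°C in TBS-based blocking buffer on cellulose membranes carrying synthetic 15-mer peptides with cysteines replaced by serines. Binding signal is normalized, background-subtracted spot intensity averaged over replicates, in arbitrary units that differ between domains.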

| Binder | SPOT peptide array binding signal intensity |
| --- | --- |
| RKQRSIPLSPIVPES | 20.2 |

Biological target: ScBem1-D1
Assay: as above
Procedure, shortened: as §1

| Binder | SPOT peptide array binding signal intensity |
| --- | --- |
| RKQRSIPLSPIVPES | 7 |

Biological target: ScBzz1-D1
Assay: as above
Procedure, shortened: as §1

| Binder | SPOT peptide array binding signal intensity |
| --- | --- |
| RKQRSIPLSPIVPES | 25.5 |

Biological target: ScBzz1-D2
Assay: as above
Procedure, shortened: as §1

| Binder | SPOT peptide array binding signal intensity |
| --- | --- |
| RKQRSIPLSPIVPES | 12.5 |

Biological target: ScCyk3
Assay: as above
Procedure, shortened: as §1

| Binder | SPOT peptide array binding signal intensity |
| --- | --- |
| RKQRSIPLSPIVPES | 37 |

Biological target: ScFus1
Assay: as above
Procedure, shortened: as §1

| Binder | SPOT peptide array binding signal intensity |
| --- | --- |
| RKQRSIPLSPIVPES | 98 |

Biological target: ScHof1
Assay: as above
Procedure, shortened: as §1

| Binder | SPOT peptide array binding signal intensity |
| --- | --- |
| RKQRSIPLSPIVPES | 0.5 |

Biological target: ScHse1
Assay: as above
Procedure, shortened: as §1

| Binder | SPOT peptide array binding signal intensity |
| --- | --- |
| RKQRSIPLSPIVPES | 679 |

Biological target: ScLsb1
Assay: as above
Procedure, shortened: as §1

| Binder | SPOT peptide array binding signal intensity |
| --- | --- |
| RKQRSIPLSPIVPES | 1.75 |

Biological target: ScLsb2
Assay: as above
Procedure, shortened: as §1

| Binder | SPOT peptide array binding signal intensity |
| --- | --- |
| RKQRSIPLSPIVPES | 2 |

Biological target: ScLsb3
Assay: as above
Procedure, shortened: as §1

| Binder | SPOT peptide array binding signal intensity |
| --- | --- |
| RKQRSIPLSPIVPES | 243 |

Biological target: ScLsb4
Assay: as above
Procedure, shortened: as §1

| Binder | SPOT peptide array binding signal intensity |
| --- | --- |
| RKQRSIPLSPIVPES | 9 |

Biological target: ScMyo3
Assay: as above
Procedure, shortened: as §1

| Binder | SPOT peptide array binding signal intensity |
| --- | --- |
| RKQRSIPLSPIVPES | 7 |

Biological target: ScMyo5
Assay: as above
Procedure, shortened: as §1

| Binder | SPOT peptide array binding signal intensity |
| --- | --- |
| RKQRSIPLSPIVPES | 6.25 |

Biological target: ScNbp2
Assay: as above
Procedure, shortened: as §1

| Binder | SPOT peptide array binding signal intensity |
| --- | --- |
| RKQRSIPLSPIVPES | 142 |

Biological target: ScPex13
Assay: as above
Procedure, shortened: as §1

| Binder | SPOT peptide array binding signal intensity |
| --- | --- |
| RKQRSIPLSPIVPES | 4.5 |

Biological target: ScRvs167
Assay: as above
Procedure, shortened: as §1

| Binder | SPOT peptide array binding signal intensity |
| --- | --- |
| RKQRSIPLSPIVPES | 39.7 |

Biological target: ScSho1
Assay: as above
Procedure, shortened: as §1

| Binder | SPOT peptide array binding signal intensity |
| --- | --- |
| RKQRSIPLSPIVPES | 284 |

Biological target: ScSla1-D1-D2
Assay: as above
Procedure, shortened: as §1

| Binder | SPOT peptide array binding signal intensity |
| --- | --- |
| RKQRSIPLSPIVPES | 193 |

Biological target: ScSla1-D3
Assay: as above
Procedure, shortened: as §1

| Binder | SPOT peptide array binding signal intensity |
| --- | --- |
| RKQRSIPLSPIVPES | 57.2 |

Biological target: SpAbp1-D1
Assay: as above
Procedure, shortened: as §1

| Binder | SPOT peptide array binding signal intensity |
| --- | --- |
| RKQRSIPLSPIVPES | 85 |

Biological target: SpBbc1
Assay: as above
Procedure, shortened: as §1

| Binder | SPOT peptide array binding signal intensity |
| --- | --- |
| RKQRSIPLSPIVPES | 0.25 |

Biological target: SpBzz1-D1
Assay: as above
Procedure, shortened: as §1

| Binder | SPOT peptide array binding signal intensity |
| --- | --- |
| RKQRSIPLSPIVPES | 171 |

Biological target: SpBzz1-D2
Assay: as above
Procedure, shortened: as §1

| Binder | SPOT peptide array binding signal intensity |
| --- | --- |
| RKQRSIPLSPIVPES | 0.5 |

Biological target: SpCyk3
Assay: as above
Procedure, shortened: as §1

| Binder | SPOT peptide array binding signal intensity |
| --- | --- |
| RKQRSIPLSPIVPES | 1.5 |

Biological target: SpHof1
Assay: as above
Procedure, shortened: as §1

| Binder | SPOT peptide array binding signal intensity |
| --- | --- |
| RKQRSIPLSPIVPES | 26.8 |

Biological target: SpHof1-2
Assay: as above
Procedure, shortened: as §1

| Binder | SPOT peptide array binding signal intensity |
| --- | --- |
| RKQRSIPLSPIVPES | 2.25 |

Biological target: SpHof1-3
Assay: as above
Procedure, shortened: as §1

| Binder | SPOT peptide array binding signal intensity |
| --- | --- |
| RKQRSIPLSPIVPES | 340 |

Biological target: SpHse1
Assay: as above
Procedure, shortened: as §1

| Binder | SPOT peptide array binding signal intensity |
| --- | --- |
| RKQRSIPLSPIVPES | 293 |

Biological target: SpLsb1
Assay: as above
Procedure, shortened: as §1

| Binder | SPOT peptide array binding signal intensity |
| --- | --- |
| RKQRSIPLSPIVPES | 2 |

Biological target: SpLsb4
Assay: as above
Procedure, shortened: as §1

| Binder | SPOT peptide array binding signal intensity |
| --- | --- |
| RKQRSIPLSPIVPES | 25.5 |

Biological target: SpMyo1
Assay: as above
Procedure, shortened: as §1

| Binder | SPOT peptide array binding signal intensity |
| --- | --- |
| RKQRSIPLSPIVPES | 3 |

Biological target: SpNbp2
Assay: as above
Procedure, shortened: as §1

| Binder | SPOT peptide array binding signal intensity |
| --- | --- |
| RKQRSIPLSPIVPES | 115 |

Biological target: SpPex13
Assay: as above
Procedure, shortened: as §1

| Binder | SPOT peptide array binding signal intensity |
| --- | --- |
| RKQRSIPLSPIVPES | ≤ 0 |

Biological target: SpRvs167
Assay: as above
Procedure, shortened: as §1

| Binder | SPOT peptide array binding signal intensity |
| --- | --- |
| RKQRSIPLSPIVPES | 18.8 |

Biological target: SpSla1-D1-D2
Assay: as above
Procedure, shortened: as §1

| Binder | SPOT peptide array binding signal intensity |
| --- | --- |
| RKQRSIPLSPIVPES | ≤ 0 |

Biological target: SpSla1-D3
Assay: as above
Procedure, shortened: as §1

| Binder | SPOT peptide array binding signal intensity |
| --- | --- |
| RKQRSIPLSPIVPES | 1 |
